# Source: PubChem BioAssay (NCI)
# The panel holds about 83,000 compounds, 20% with a hit somewhere; the sample as a whole holds those more often.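 Method: cells in 96-well plates; compound added at one concentration; 48 h incubation; percent growth measured; values under 10 scored active.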 A number with no mark means an inactive call. Active and inactive are the calls of the source.
# Assays:
# Experiment in all cases: NCI-60 one-dose screen, 48 h (100 = growth as untreated, 0 = no growth, -100 = all killed)
# Settings in all cases: 10 µM unless noted
# SK-MEL-2 melanoma = tested on: SK-MEL-2 melanoma
# EKVX NSCLC = tested on: EKVX NSCLC
# SN12C renal = tested on: SN12C renal
# UO-31 renal = tested on: UO-31 renal
# TK-10 renal = tested on: TK-10 renal
# ACHN renal = tested on: ACHN renal
# CAKI-1 renal = tested on: CAKI-1 renal
# A498 renal = tested on: A498 renal
# CCRF-CEM leukemia = tested on: CCRF-CEM leukemia
# MOLT-4 leukemia = tested on: MOLT-4 leukemia
# SR leukemia = tested on: SR leukemia
# RPMI-8226 leukemia = tested on: RPMI-8226 leukemia
# OVCAR-8 ovarian = tested on: OVCAR-8 ovarian
# OVCAR-5 ovarian = tested on: OVCAR-5 ovarian
# OVCAR-4 ovarian = tested on: OVCAR-4 ovarian
# SK-OV-3 ovarian = tested on: SK-OV-3 ovarian
# IGROV1 ovarian = tested on: IGROV1 ovarian
# OVCAR-3 ovarian = tested on: OVCAR-3 ovarian
# HS 578T breast = tested on: HS 578T breast
# NCI/ADR-RES ovarian = tested on: NCI/ADR-RES ovarian
Structure (SMILES),growth (SK-MEL-2 melanoma),growth (EKVX NSCLC),growth (SN12C renal),growth (UO-31 renal),growth (TK-10 renal),growth (ACHN renal),growth (CAKI-1 renal),growth (A498 renal),growth (CCRF-CEM leukemia),growth (MOLT-4 leukemia),growth (SR leukemia),growth (RPMI-8226 leukemia),growth (OVCAR-8 ovarian),growth (OVCAR-5 ovarian),growth (OVCAR-4 ovarian),growth (SK-OV-3 ovarian),growth (IGROV1 ovarian),growth (OVCAR-3 ovarian),growth (HS 578T breast),growth (NCI/ADR-RES ovarian)
COc1ccc2[nH]cc(-c3nc(-c4cn(C)c5ccncc45)cs3)c2c1,93%,-14.1% (active),96.2%,77.6%,78.6%,83.9%,67.2%,89.1%,-20.3% (active),63%,-11.2% (active),-40.3% (active),-9.37% (active),103%,24.1%,112%,-38.5% (active),117%,101%,62.1%
CCCCCCCCCCCCCCCCCCOc1ccccc1CC(=O)NCC[N+]1(C)CCOCC1,74.6%,91.3%,40.5%,77.3%,7.69% (active),84.5%,98.6%,67.4%,-36.4% (active),14.6%,18.2%,-4.77% (active),67.8%,26.3%,71.7%,81.2%,-67.2% (active),67.3%,67.4%,103%
OC(c1ccccc1)(c1ccccc1)c1ccccc1-c1ccccc1,103%,115%,89%,78.5%,89.8%,99%,84.2%,81.5%,92.9%,84%,95.2%,82.9%,96.7%,94.7%,80.4%,86.6%,91.2%,101%,94.2%,85.5%
Cc1ccc2nc(Cl)c(Cn3nnnc3SCc3ccccc3)cc2c1,96.6%,80.7%,92.8%,69.6%,97.9%,91.8%,72.1%,74.5%,93.9%,97.8%,80%,93.1%,97.3%,94.3%,86.9%,97.7%,95.4%,105%,83.1%,86.1%
COC(=O)c1ccc2c(c1)c1c(C)c3ccncc3c(C)c1n2C,13.9%,34.3%,36.1%,11.9%,32.7%,14.8%,13%,-0.17% (active),30.4%,12.9%,-5.73% (active),26.8%,28.8%,44.9%,22%,40%,24%,39.5%,35.6%,29.3%
COC(=O)/C=C1/SC(=Nc2cccc(Cl)c2)N(CCc2c[nH]c3ccc(O)cc23)C1=O,-15.8% (active),45.7%,10%,17.7%,89.2%,15.9%,37.4%,79.9%,0.545% (active),-8.3% (active),-8.45% (active),-23.9% (active),-4.55% (active),58.7%,24.9%,86.6%,4.15% (active),3.41% (active),27.7%,18.4%
COc1ccc(C2=NN(C(=O)c3cc(OC)c(OC)c(OC)c3)C(c3ccc(N(C)C)cc3)C2)cc1 (stereo not given),66.5%,35.6%,31.3%,19.4%,56.5%,25.8%,39.1%,-1.92% (active),26.7%,18.9%,15.3%,-27.9% (active),29.3%,64.7%,35.2%,35.4%,-8.59% (active),5.03% (active),13.6%,-5.85% (active)
CN1CCN(Cc2ccc(NC(=O)c3cncc(C#Cc4cncc5ncccc45)c3)cc2C(F)(F)F)CC1,-69.1% (active),39.2%,21.3%,-10.2% (active),22%,8.35% (active),-19.7% (active),-25.5% (active),3.31% (active),9.12% (active),-37.7% (active),9.58% (active),28.1%,25.2%,17.3%,-3.03% (active),1.13% (active),36.3%,-5.88% (active),30.9%
CN1CCN(Cc2ccc(NC(=O)c3cncc(C#Cc4cnn5ccccc45)c3)cc2C(F)(F)F)CC1,-27% (active),-3.23% (active),-1.07% (active),-9.3% (active),7.73% (active),2.54% (active),-9.06% (active),-11.7% (active),6.17% (active),1.84% (active),-21.2% (active),-17.5% (active),9.77% (active),4.3% (active),-2.15% (active),15.5%,3.17% (active),0.315% (active),-15.4% (active),-6.37% (active)
COc1ccc2nc(SCC(=O)Nc3ccccc3C)[nH]c2c1,101%,88.4%,95.2%,74.3%,105%,94.4%,88%,-41.9% (active),87.5%,88.8%,89.5%,90.1%,94.2%,99.6%,95.2%,105%,103%,107%,90.9%,99%
CN1C(=O)/C(=C/c2ccc(C(=O)Nc3ncc(Cc4ccc(F)cc4)s3)cc2)SC1=S,71.2%,48.4%,61.8%,46.5%,53.5%,28%,16.3%,35%,47.8%,39.6%,44.5%,54.6%,57.9%,61.2%,60.1%,40.3%,54.3%,27.7%,37.9%,28.7%
Cc1c2ccccc2nc2c1ccc1cccnc12,95.5%,62.7%,88.7%,83.9%,96.1%,97.3%,77%,80.2%,77.8%,68.3%,85.9%,64.8%,91.7%,83.5%,51.7%,116%,15%,-1.84% (active),117%,60.9%
Cc1ccc2[nH]c(-c3ccc(S(C)(=O)=O)cc3)c(/C=N/N=C(N)N)c2c1,43.2%,90.2%,56.9%,60%,90.9%,63%,52.3%,38.2%,37.2%,41.6%,24.4%,39.2%,58.4%,101%,90.7%,57.7%,76.2%,27.6%,50.5%,49.4%
CC(C)c1ccc(C(=O)Nc2sc3cc(O)ccc3c2C#N)cc1,47.6%,52.9%,34.2%,25.1%,63.4%,47.3%,39.6%,-0.765% (active),12.3%,18.3%,0.658% (active),21.2%,51.2%,87.8%,58%,50.2%,31.1%,16.4%,26.6%,11.2%
CCc1ccc(CCC(=O)Nc2ncc(Cc3ccc(Cl)cc3)s2)o1,44.1%,37.2%,44.8%,43%,60%,48.3%,31.9%,0.963% (active),22.4%,36.5%,18.4%,31.5%,31.3%,52.1%,63.8%,37.4%,34.8%,1.07% (active),2.63% (active),17.3%
